Screening results deposited in PubChem by Broad Institute.
esBAF inh = SWI/SNF esBAF complex inhibition. mouse ES cells, Bmi1-luciferase knock-in reporter, 24 h; 100% = twice the neutral-well signal. reporter increase, % at 12.5 µM. actives 2% (n = 350,000); in the data active = activation above about 40%;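 also: 0% = median of the plate's neutral control wells and 100% = double that signal; a rise in the Bmi1 reporter signal indicates esBAF inhibition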
HSF1 activator = increases HSF-1 driven luciferase reporter signal | NIH3T3-HGL HSF-1 luciferase reporter, MG132, 8 h; 100% = twice DMSO control signal | activation, % at 9 µM | actives 1.7% (n = 300,000) | AID 504408;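 active = mean replicate activation of at least 50% with a set share of replicates each reaching 50%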;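 also: 0% = median of the neutral control wells and 100% = twice that signal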
Wnt bcat act = Wnt/beta-catenin pathway activation. Wnt/beta-catenin reporter cell assay, activator, plate reader. activation, % at 9.35 µM. actives 1.2% (n = 300,000); in the data active = activation above about 30%, passing the limit was not always enough;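 also: 0% = neutral control wells and 100% = positive control wells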
MITF act = MITF TRPM1 promoter activation in melanoma cells | SK-MEL-5 TRPM1-promoter luciferase, 24 h; % of positive control, neutral wells = 0 | activation, % at 12.5 µM | AID 588334 | actives 0.75% (n = 300,000);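 active = mean activation of at least 80% with every replicate also reaching 80%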;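 also: 0% = neutral control wells and 100% = parthenolide positive control wells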
HSF1 inh = HSF1 inhibition; NIH3T3-HGL HSE-luciferase, MG132-induced, luminescence 8 h; stronger effect = lower value; actives 0.77% (n = 300,000); activity change, negative = inhibition, % at 7.5 µM (by protocol); AID 2098;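 active = more than half of replicate wells show activity change below -50%, luminescence cut by over half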;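 also: luciferase reports HSF-1 transcriptional activity via heat shock element; 0% = median of DMSO wells and -100% = zero luminescence signal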
Active calls of the source: *. Hits are enriched below; roughly 3.9% of the tested compounds scored in any of these assays.

`COc1ccc(-c2cn(Cc3ccc(C)cc3)nn2)cc1` gave esBAF inh 79.0*, HSF1 activator 24.3, Wnt bcat act 29.1, MITF act 85.7* and HSF1 inh 16.4.
`O=C(O)C/C(=C\c1cc(Br)cs1)c1nc2ccccc2o1` gave esBAF inh 82.8*, HSF1 activator -6.5, Wnt bcat act 1.6, MITF act -2.4 and HSF1 inh 4.9.
For NC(=S)Nc1nc2ccccc2s1 the results were HSF1 activator -0.2, Wnt bcat act -4.7, MITF act -1.3 and HSF1 inh -2.8.
For C[C@H]1CN([C@@H](C)CO)C(=O)c2cc(NC(=O)NC3CCCCC3)ccc2O[C@H]1CN(C)C(=O)Nc1ccc(F)cc1 the results were esBAF inh -2.3.
`O=[N+]([O-])c1ccc(N/N=C/c2ccccc2)c(F)c1` gave HSF1 activator 39.7, Wnt bcat act 33.9*, MITF act 87.3* and HSF1 inh 30.4.
`Cc1cc(C)n(-c2ccc(C(=O)N3CCN(c4ccccn4)CC3)cc2)n1` gave esBAF inh 2.5, Wnt bcat act -2.2 and MITF act 0.8.
For COc1ccc(NC(=O)C2CC(=O)NC(Nc3cccc(C)c3)=N2)cc1 (configuration not stated) the results were esBAF inh -0.7, HSF1 activator 86.8*, Wnt bcat act -1.1, MITF act 3.1 and HSF1 inh 32.2.
CC(C)CCN=CC1=C(O)CC(c2ccccc2)CC1=O (configuration not stated) was read as HSF1 activator 66.8*, Wnt bcat act -1.6, MITF act -0.3 and HSF1 inh 27.9.
Screening O=C(C[C@@H]1C[C@@H]2c3cc(NC(=O)c4cccnc4)ccc3O[C@@H]2[C@@H](CO)O1)NCc1cccc(F)c1 returned esBAF inh 1.6.
Screening CCC(=O)N1C[C@H](C)[C@H](OC)CN(C)C(=O)c2cc(NS(C)(=O)=O)ccc2OC[C@@H]1C returned esBAF inh -0.1.
COc1ccc(/C=C/C(=O)Oc2cccc(/C=N/NC(=O)COc3c(C)cccc3C)c2)cc1 was read as esBAF inh 45.2*, HSF1 activator 4.5, MITF act 15.2 and HSF1 inh 2.4.
For c1ccc(-c2cc(-c3ccccc3)n3ncnc3n2)cc1 the results were HSF1 activator 4.3, Wnt bcat act 0.1, MITF act -7.1 and HSF1 inh 6.4.
`O=C(COc1ccccc1F)Nc1ccc2c(c1)CCC2` gave esBAF inh 18.2 and Wnt bcat act 43.2*.
COCC(=O)N1C[C@H](C)[C@H](OC)CN(C)C(=O)c2ccc(NC(=O)c3cc(C)on3)cc2OC[C@@H]1C was read as esBAF inh -0.2.
Screening C[C@@H]1CN([C@@H](C)CO)C(=O)c2c(c3ccccc3n2C)-c2ccccc2CO[C@H]1CN(C)C(=O)CCC(F)(F)F returned esBAF inh 3.1.
For CCOC(=O)C1(Cc2ccc(OC)cc2)CCN(C(=O)c2cc(C)on2)CC1 the results were esBAF inh 33.9, HSF1 activator 10.9, Wnt bcat act 2.7, MITF act 41.5 and HSF1 inh -1.3.
`Cc1occc1C(=O)Nc1cc(C(F)(F)F)ccc1Cl` gave esBAF inh -0.3, HSF1 activator -71.2, Wnt bcat act -10.7, MITF act -1.8 and HSF1 inh -65.3*.
COc1ccc(S(=O)(=O)Nc2ccc3c(c2)C(=O)N([C@H](C)CO)C[C@@H](C)[C@H](CN(C)C(=O)Nc2c(C)noc2C)O3)cc1 was read as esBAF inh -5.1.
Screening COc1cc(SC)ccc1C(=O)Nc1ccon1 returned esBAF inh 50.7*, HSF1 activator 39.4, Wnt bcat act 20.5 and HSF1 inh 6.2.
For O=C(N/N=C/C=C/c1ccccc1)c1cccs1 the results were HSF1 activator inconclusive, Wnt bcat act 2.7, MITF act 18.9 and HSF1 inh 17.2.
CCOC(=O)N1CCN(C(=O)c2cc3c(s2)-c2c(C)cccc2OC3)CC1 was read as esBAF inh -4.4, HSF1 activator -5.6, Wnt bcat act 1.0, MITF act -5.2 and HSF1 inh -4.3.
C/C(=N\Nc1ccc(C(=O)O)cc1)c1ccc(Cl)s1 was read as esBAF inh 67.0*, HSF1 activator -1.0, Wnt bcat act inconclusive and HSF1 inh 0.5.
`Cc1ccsc1/C=C1/SC(N2CC(C)OC(C)C2)=NC1=O` (configuration not stated) gave HSF1 activator 51.5*, MITF act 2.9 and HSF1 inh 24.7.
Screening Brc1cccc(CSc2nnc(-c3ccncc3)o2)c1 returned Wnt bcat act -2.7 and MITF act -2.0.
`CCn1c(C(C#N)/C(=N\S(=O)(=O)c2cccs2)c2ccccc2)nc2ccccc21` (configuration not stated) gave esBAF inh -0.4, HSF1 activator -72.2, Wnt bcat act -13.7, MITF act -14.4 and HSF1 inh -66.1*.
`C[C@H](CO)N1C[C@H](C)[C@H](CN(C)Cc2ccc3c(c2)OCO3)Oc2c(NC(=O)C3CCCCC3)cccc2C1=O` gave esBAF inh -1.8.
Screening Cn1c(CNc2ccc(Br)cc2)nc2ccccc21 returned HSF1 activator 114.7*, Wnt bcat act 39.6*, MITF act inconclusive and HSF1 inh 79.7.
`O=C(NCC(c1cccs1)N1CCOCC1)c1cc(=O)[nH]c2ccccc12` (configuration not stated) gave esBAF inh -1.8, HSF1 activator -19.1, Wnt bcat act 0.2, MITF act -4.8 and HSF1 inh -4.6.
Cc1cc(N2CCOCC2)nc2ccc(Cl)cc12 was read as esBAF inh 56.9*, HSF1 activator 8.3, Wnt bcat act 20.8, MITF act inconclusive and HSF1 inh -11.3.
Screening COc1ccc(-c2cnc3c(c2)C(=O)N([C@H](C)CO)C[C@H](C)[C@H](CN(C)S(=O)(=O)c2ccc(F)cc2)O3)cc1 returned esBAF inh 16.8.
For Brc1ccc(-c2nc(-c3ccncc3)no2)cc1 the results were esBAF inh -14.4, HSF1 activator 11.9, Wnt bcat act inconclusive, MITF act 65.7 and HSF1 inh 10.6.
Cc1ccc(C(=O)C(C)OC(=O)c2ccccc2[N+](=O)[O-])cc1 (configuration not stated) was read as HSF1 activator 86.5*, MITF act 52.2 and HSF1 inh 50.6.
Screening COc1ccccc1-c1ccc2c(c1)O[C@@H](CN(C)C(=O)Nc1ccccc1)[C@H](C)CN([C@H](C)CO)S2(=O)=O returned esBAF inh 4.7.
Screening COc1cccc(OC)c1C(=O)Nc1nnc(-c2ccc(F)cc2)s1 returned esBAF inh 12.8, HSF1 activator 8.2, Wnt bcat act 0.8, MITF act 20.2 and HSF1 inh 14.1.
